HP1b chromo inh: HP1-beta chromodomain-methylated histone interaction inhibition; AlphaScreen HP1-beta / biotin-H3K9me3 peptide binding; Potency, µM (top dose mostly 114 µM), most hits filed as inhibitors; P83916; 390,000 compounds, 0.56% hits; also: nearly all actives have a fitted effect of over 70% in size
Target sequence (P83916 whole entry, looked up): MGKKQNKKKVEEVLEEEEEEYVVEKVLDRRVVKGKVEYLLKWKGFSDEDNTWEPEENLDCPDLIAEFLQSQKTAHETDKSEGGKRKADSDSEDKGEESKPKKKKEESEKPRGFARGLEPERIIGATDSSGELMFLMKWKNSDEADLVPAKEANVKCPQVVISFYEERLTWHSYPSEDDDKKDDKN
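Compound inhibition of the preformed complex between 50 nM HP1-beta and 50 nM biotinylated H3K9me3 peptide was read by AlphaScreen. Buffer was PBS pH 7.4 with 0.01% Tween-20. Incubations ran 30 min at room temperature, with 10 ug/mL donor/acceptor beads.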
G9a block: blocks human histone lysine methyltransferase G9a. Q96KQ7. G9a H3K9 monomethylation, AlphaScreen, 2 h. Potency, µM (highest dose often 102 µM), usual class: inhibitors. 350,000 compounds, 8.8% hits; also: nearly all actives have a fitted effect of over 75% in size
Target sequence (Q96KQ7 913-1193 limits assumed): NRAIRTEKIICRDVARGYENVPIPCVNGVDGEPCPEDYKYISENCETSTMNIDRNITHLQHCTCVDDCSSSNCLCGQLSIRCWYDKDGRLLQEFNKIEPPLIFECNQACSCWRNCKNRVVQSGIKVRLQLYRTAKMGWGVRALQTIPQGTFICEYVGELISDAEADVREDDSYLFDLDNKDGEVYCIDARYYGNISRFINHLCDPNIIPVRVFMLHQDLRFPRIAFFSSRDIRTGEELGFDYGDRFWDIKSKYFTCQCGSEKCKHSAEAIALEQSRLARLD
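Methyltransferase reactions run at room temperature for 2 h (20 nM enzyme, 500 nM biotin-H3K9 peptide, 20 uM SAM) after a 15 min compound preincubation; product detected by AlphaScreen beads and anti-H3K9me1 antibody.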
JMJD2A Tudor: inhibitors of human JMJD2A Tudor domain. O75164. AlphaScreen JMJD2A-Tudor / H3K4me3 peptide binding. Potency, µM (titrated, usually from 114 µM), most hits filed as inhibitors. 390,000 compounds, 4.4% hits. AID 504339; also: nearly all actives have a fitted effect of over 50% in size
BAZ2B block: inhibitors of human BAZ2B bromodomain. 360,000 compounds, 4.4% hits. Potency, µM (top dose mostly 114 µM), most hits filed as inhibitors. Q9UIF8. AlphaScreen BAZ2B-H3K14Ac peptide displacement; also: nearly all actives have a fitted effect of over 60% in size
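BAZ2B (50 nM) with biotin-H3(5-23)K14Ac peptide (50 nM) in PBS pH 7.4, 0.01% Tween-20, preformed 30 min, then compound 30 min at room temperature; top concentration 110uM. AlphaScreen streptavidin donor/nickel chelate acceptor beads (10 ug/mL final), 20 min dark, signal read.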
L3MBTL1 block: L3MBTL1 (human) inhibition; Q9Y468; AlphaScreen L3MBTL1–H3K9me1 peptide binding; Potency, µM (series often up to 57.1 µM), most hits filed as inhibitors; 230,000 compounds, 0.66% hits; AID 485360; also: nearly all actives have a fitted effect of over 60% in size
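AlphaScreen assay: L3MBTL1 (50 nM final) was preincubated 30 min at room temperature with biotinylated H3(1-15)K9me1 peptide (75 nM final), then 30 min with library compounds; streptavidin donor and nickel chelate acceptor beads (10 ug/mL final) added, 30 min dark.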
Each line names hits and unclear results; the compound was inactive in the other large screens. Shown are actives, neighbours in structure and some others; about 11% of the full set was active somewhere. Calls follow the shape of the dose curve; as a rule, active = well fitted inhibition curve with a large enough effect; inconclusive = small, poorly fitted or top-dose-only effect; inactive = no such curve, though single readings can be large or run the other way.

Cn1c(N)c(C#N)c2c(c1=S)CSC(C)(C)C2	G9a block 25µM, JMJD2A Tudor 79µM
Cc1cccc(NC(=O)C(C)N2C(=O)c3ccccc3S2(=O)=O)n1 (centres undefined)	none
Cc1ccc(C(=O)COC(=O)C(CC(C)C)NC(=O)C2CCC(C)CC2)cc1 (centres undefined)	none (no result: L3MBTL1 block)
CCOC(=O)c1c(S(=O)(=O)N2CCCC(C(=O)NCc3ccccc3OC)C2)c(C)n(C)c1C (centres undefined)	none (no result: L3MBTL1 block)
CCOc1ccc(NC(=O)C(C)Sc2nnc3cc(C)c4ccccc4n23)cc1 (centres undefined)	none (no result: L3MBTL1 block)
COc1cc(/C=C/C(=O)Nc2nnc(CC(C)C)s2)cc(OC)c1OC	none
COc1cccc(N2CCN(C(=O)c3ccc4ccccc4c3)CC2)c1	G9a block 50.1µM, JMJD2A Tudor inconclusive
O=C(Nc1ccccc1OCc1cc(=O)n2ccccc2n1)Nc1ccccc1C(F)(F)F	none (no result: L3MBTL1 block)
O=c1/c(=C\c2ccc(O)cc2)sc2nc(-c3ccccc3)c(-c3ccccc3)n12	G9a block inconclusive, BAZ2B block inconclusive (no result: L3MBTL1 block)
C/C=C/COC(=O)c1[nH]c2c(c1C)C(=O)CC(c1ccc(N(C)C)cc1)C2 (centres undefined)	G9a block 35µM, JMJD2A Tudor 89µM, BAZ2B block inconclusive
COc1cc(/C=N/N=C(/C(=O)c2ccccc2)c2ccccc2)cc(OC)c1O	HP1b chromo inh inconclusive, G9a block inconclusive, JMJD2A Tudor 45µM, BAZ2B block inconclusive
COc1ccc(/C=C/C(=O)NCCCN2CCOCC2)cc1	none (no result: L3MBTL1 block)
COC(=O)c1c(N)n(-c2ccc(NC(C)=O)cc2)c2nc3ccccc3nc12	G9a block inconclusive (no result: L3MBTL1 block)
Cc1cc(NC(=O)CSc2cn(C)c3ccccc23)no1	G9a block 25.1µM (no result: L3MBTL1 block)
COC(=O)N1CCC2(CCN(C(=O)Nc3ccc(OC)cc3)CC2)CC1	none (no result: HP1b chromo inh, JMJD2A Tudor, BAZ2B block, L3MBTL1 block)
CCc1ccc(Nc2nc(-c3cc4cccc(OC)c4oc3=O)c(CC)s2)cc1	none (no result: L3MBTL1 block)
O=C(CN1C(=O)CCSc2ccccc21)Nc1ccc(C(F)(F)F)cc1	none (no result: L3MBTL1 block)
CN(C)c1ccc(CNC(=O)c2ccccc2NC(=O)c2nsc3ccccc23)cc1	none (no result: L3MBTL1 block)
O=C(O)COc1ccc(-c2nccc(-c3ccccn3)n2)cc1	HP1b chromo inh inconclusive, G9a block inconclusive, BAZ2B block 79.4µM
c1ccc2c(c1)[nH]c1nc(SCCN3CCOCC3)nnc12	G9a block 3.5µM, JMJD2A Tudor 79µM
CC(=O)Nc1sc(N/N=C/c2ccc(N(C)C)cc2)nc1-c1ccc(C)cc1	HP1b chromo inh inconclusive, G9a block 8.9µM, JMJD2A Tudor 45µM, BAZ2B block 28µM
CCOc1cc(N2CCOCC2)c(OCC)cc1NC(=O)Cc1cccc2ccccc12	G9a block 3.55µM, JMJD2A Tudor inconclusive, BAZ2B block 22.4µM (no result: L3MBTL1 block)
Cc1cccc(NC(=O)CN2C(=O)N/C(=C\c3ccccc3OCc3ccc(C(=O)O)cc3)C2=O)c1	HP1b chromo inh inconclusive, JMJD2A Tudor inconclusive, BAZ2B block 71µM (no result: L3MBTL1 block)
CCOC(=O)CC(NC(=O)c1cc2cc(OC)ccc2oc1=O)c1ccc(OC)cc1 (centres undefined)	none (no result: L3MBTL1 block)
Cc1cc(C)n(CCC(=O)N2CCCC(Nc3ccc(F)cc3)C2)n1 (centres undefined)	none (no result: G9a block, BAZ2B block, L3MBTL1 block)
CC/C(=N/O)c1cnnc(SC)n1	none
CCS(=O)(=O)Nc1ccc(C2=NN(C(=O)c3ccco3)C(c3ccco3)C2)cc1 (centres undefined)	G9a block inconclusive
Cc1cc2n(n1)SC(Nc1cc(Cl)ccc1Cl)N2 (centres undefined)	G9a block 7.9µM, L3MBTL1 block inconclusive
N/C(=N\OC(=O)COc1ccc(Br)cc1Cl)c1ccccn1	G9a block inconclusive, JMJD2A Tudor 79µM
COc1ccc(NC(=O)N2CCCC3(CCN(C(=O)c4cnccn4)CC3)C2)cc1	none (no result: HP1b chromo inh, JMJD2A Tudor, BAZ2B block, L3MBTL1 block)
CC(C)(C)OC(=O)C[C@H]1C/C=C\C[C@H](CC(=O)N(CCO)Cc2ccccc2)C(=O)N[C@H](C(C)(C)C)COC1=O	none (no result: G9a block, BAZ2B block)
Cc1ccc(NC(=O)C(OC(=O)c2ccc(O)cc2)c2ccccc2)cc1Cl (centres undefined)	G9a block 70.8µM
NS(=O)(=O)c1ccc(NC(=S)N2CCN(S(=O)(=O)c3ccc(F)cc3)CC2)cc1	none (no result: HP1b chromo inh, JMJD2A Tudor)
COc1cccc(-c2ccc(-c3noc(-c4cccs4)n3)c(OC)n2)c1	G9a block 1.26µM (no result: L3MBTL1 block)
O=C(O)CC(Sc1n[nH]c(=S)s1)C(=O)O (centres undefined)	JMJD2A Tudor 45µM, BAZ2B block 79µM (no result: G9a block)
Cc1nc(CC(=O)Nc2cccc(C)c2C)cs1	none (no result: L3MBTL1 block)
CCc1cc(-c2n[nH]c(=S)n2N)n(C)n1	HP1b chromo inh inconclusive, G9a block 10µM, JMJD2A Tudor 8.9µM, BAZ2B block 79µM
Cc1ccc(N2C(=O)CC(Sc3cccs3)C2=O)cc1 (centres undefined)	G9a block 35µM
CN1CCN(c2nc3ccccn3c(=O)c2C=C(C#N)C#N)CC1	none (no result: L3MBTL1 block)
CC(C)CSC1=NSC2=NC(=O)/C(=C\c3coc4ccccc4c3=O)C(=N)N12	G9a block 79µM, BAZ2B block 79µM (no result: L3MBTL1 block)
COc1ccc(-c2[nH]ncc2CN2CCCC(C(=O)c3cccc(OC)c3)C2)cc1 (centres undefined)	G9a block 45µM
N#CC1=C(N)NC(SCC(=O)Nc2ccc(Br)cc2)=C(C#N)C12CCCCC2	G9a block 71µM, JMJD2A Tudor inconclusive, BAZ2B block inconclusive (no result: L3MBTL1 block)
COc1ccc(NC(=O)/C(Cl)=C(/Cl)S(=O)Cc2ccccc2Cl)cn1 (centres undefined)	G9a block 10µM
O=C(COC(=O)c1ccc2ncsc2c1)Nc1cc(Cl)ccc1F	none
COc1ccccc1CNC(=O)CCNS(=O)(=O)c1ccc2[nH]c(=O)oc2c1	JMJD2A Tudor 39.8µM (no result: L3MBTL1 block)
COc1ccc(C2Nc3ccc(Cl)cc3C(=O)N2Cc2ccccc2)cc1COc1ccc(NC(C)=O)cc1 (centres undefined)	JMJD2A Tudor 56µM (no result: HP1b chromo inh, G9a block, BAZ2B block, L3MBTL1 block)
COc1ccc(C)cc1NS(=O)(=O)c1ccc2c3c(cccc13)C(=O)N2	JMJD2A Tudor 56µM (no result: L3MBTL1 block)
Cc1onc(-c2ccccc2Cl)c1C(=O)Nc1nnc(C(C)C)s1	G9a block 50µM
Cc1cccc(CS(=O)(=O)c2nnc([C@H](Cc3ccccc3)NC(=O)OC(C)(C)C)o2)c1	G9a block 10µM (no result: L3MBTL1 block)
CCC(=O)N1CCc2cc(S(=O)(=O)NC(CC(C)C)C(=O)Nc3cccc(C)c3C)ccc21 (centres undefined)	none (no result: BAZ2B block, L3MBTL1 block)
